Activity calls are given as the source filed them. How the calls were made is not given here.

The target of the assay is Histone deacetylase 4 (Homo sapiens) (UniProt P56524). The experiment in a line: HDAC4 enzyme inhibition, profiling panel, selectivity assay for E-cadherin restoration project, biochemical, HDAC isoform panel (AID 651928).
Histone deacetylase 4 (Homo sapiens), sequence (P56524 whole entry, looked up, canonical isoform): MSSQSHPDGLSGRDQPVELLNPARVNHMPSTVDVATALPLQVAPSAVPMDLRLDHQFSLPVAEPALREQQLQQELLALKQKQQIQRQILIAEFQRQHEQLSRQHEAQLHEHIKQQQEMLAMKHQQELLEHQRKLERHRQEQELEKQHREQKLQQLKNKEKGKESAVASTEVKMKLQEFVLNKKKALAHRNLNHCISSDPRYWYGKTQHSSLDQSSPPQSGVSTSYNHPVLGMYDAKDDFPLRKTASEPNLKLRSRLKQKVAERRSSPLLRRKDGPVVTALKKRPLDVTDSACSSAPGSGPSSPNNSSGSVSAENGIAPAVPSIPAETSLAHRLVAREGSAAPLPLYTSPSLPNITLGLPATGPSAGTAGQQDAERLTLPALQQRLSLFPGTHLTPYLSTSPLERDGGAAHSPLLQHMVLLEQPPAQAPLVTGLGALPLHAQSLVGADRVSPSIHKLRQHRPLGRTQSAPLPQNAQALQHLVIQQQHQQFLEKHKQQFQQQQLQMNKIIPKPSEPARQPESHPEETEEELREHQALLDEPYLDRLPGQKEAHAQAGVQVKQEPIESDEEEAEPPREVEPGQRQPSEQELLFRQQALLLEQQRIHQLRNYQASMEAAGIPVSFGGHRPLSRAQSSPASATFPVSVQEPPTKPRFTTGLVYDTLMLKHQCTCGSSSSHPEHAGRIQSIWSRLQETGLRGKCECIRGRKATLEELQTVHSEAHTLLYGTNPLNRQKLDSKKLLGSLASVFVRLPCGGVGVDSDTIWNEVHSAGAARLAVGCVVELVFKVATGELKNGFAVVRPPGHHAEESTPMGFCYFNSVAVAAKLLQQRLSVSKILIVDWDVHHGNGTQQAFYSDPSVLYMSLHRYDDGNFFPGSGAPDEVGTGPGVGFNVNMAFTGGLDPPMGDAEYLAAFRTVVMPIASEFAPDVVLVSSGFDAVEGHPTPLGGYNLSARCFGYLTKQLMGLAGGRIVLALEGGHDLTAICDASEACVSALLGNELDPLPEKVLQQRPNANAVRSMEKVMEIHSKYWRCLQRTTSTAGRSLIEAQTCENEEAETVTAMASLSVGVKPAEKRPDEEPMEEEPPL

`O=C(NCCCNC(=O)c1ccc[nH]c1=O)c1cc(-c2ccccc2)on1`: the compound was classed as inactive.

The record behind these values is PubChem BioAssay AID651928 (Vanderbilt Specialized Chemistry Center, 2012).
